Assay results: paper PMC4336329 (PLoS ONE, 2015)
Screen size: about 310,000 compounds; about 14,000 (4.5%) showed an effect of 50% or more. Effects have a minus sign here. What follows is part of a selection rich in strong results, with near analogues and random picks from the rest.

Target: human ether-à-go-go-related gene (hERG) potassium channel (human, UniProt Q12809)
Experiment: primary screen, population patch clamp on CHO cells stably expressing hERG; higher = less effect of the substance
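Further: peak tail current of the secondary pulse compared with the same well before compound.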

human ether-à-go-go-related gene (hERG) potassium channel, sequence (Q12809 whole entry, looked up): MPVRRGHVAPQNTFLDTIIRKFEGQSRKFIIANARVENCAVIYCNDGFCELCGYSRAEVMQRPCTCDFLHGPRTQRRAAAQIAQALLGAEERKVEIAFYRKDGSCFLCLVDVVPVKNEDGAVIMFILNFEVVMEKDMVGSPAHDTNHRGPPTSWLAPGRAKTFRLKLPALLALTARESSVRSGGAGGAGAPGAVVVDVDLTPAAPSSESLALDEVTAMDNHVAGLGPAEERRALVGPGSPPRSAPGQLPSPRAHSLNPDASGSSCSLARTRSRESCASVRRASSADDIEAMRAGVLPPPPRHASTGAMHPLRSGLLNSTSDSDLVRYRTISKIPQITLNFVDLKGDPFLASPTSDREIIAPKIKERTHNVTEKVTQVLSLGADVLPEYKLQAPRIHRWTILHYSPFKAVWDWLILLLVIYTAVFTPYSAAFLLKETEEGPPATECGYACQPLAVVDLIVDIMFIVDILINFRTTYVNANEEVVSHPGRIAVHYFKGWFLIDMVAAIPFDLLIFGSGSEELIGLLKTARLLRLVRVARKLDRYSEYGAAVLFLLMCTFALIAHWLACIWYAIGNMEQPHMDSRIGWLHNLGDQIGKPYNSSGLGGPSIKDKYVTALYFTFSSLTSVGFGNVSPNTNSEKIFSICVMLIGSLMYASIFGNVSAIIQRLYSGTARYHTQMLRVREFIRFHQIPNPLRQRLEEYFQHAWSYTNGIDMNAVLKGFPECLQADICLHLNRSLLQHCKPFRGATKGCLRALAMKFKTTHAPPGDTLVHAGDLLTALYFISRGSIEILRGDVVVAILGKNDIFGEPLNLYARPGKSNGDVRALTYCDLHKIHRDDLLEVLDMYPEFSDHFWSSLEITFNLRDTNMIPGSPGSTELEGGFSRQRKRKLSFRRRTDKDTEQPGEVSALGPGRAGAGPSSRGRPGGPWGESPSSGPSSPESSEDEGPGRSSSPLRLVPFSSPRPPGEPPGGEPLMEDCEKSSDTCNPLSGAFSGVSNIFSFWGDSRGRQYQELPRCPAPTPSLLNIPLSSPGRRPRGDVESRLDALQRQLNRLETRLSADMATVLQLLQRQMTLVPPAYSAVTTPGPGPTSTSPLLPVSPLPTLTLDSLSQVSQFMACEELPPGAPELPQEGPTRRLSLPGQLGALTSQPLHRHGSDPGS

SMILES	hERG current change (%, negative = inhibition) at 10uM
c1ccc(NC2=Nc3cccc4cccc2c34)cc1	1.71%
Cc1ccc2nc(C(O)C(O)c3nc4ccc(C)cc4[nH]3)[nH]c2c1 (centres unmarked)	-6.37%
Cc1nc2ncccn2c1-c1csc(NCc2ccco2)n1	-51.8%
Cc1cccc(NC(=O)C2CCC(CNC(=O)[C@@H]3Cc4ccccc4CN3)CC2)c1 (some centres unmarked)	-2.36%
O=C(Nc1cccc2ccccc12)/C(=C/c1cccc([N+](=O)[O-])c1)NC(=O)c1cccs1	-67.7%
COC(=O)c1ccc(C)c(NC(=O)C2CC(=O)N(C3CCCC(C)C3C)C2)c1 (centres unmarked)	-11.5%
CCOC(=O)C1CCCN(CC(=O)Nc2c(C(=O)OC)[nH]c3ccc(Br)cc23)C1 (centres unmarked)	-30.9%
CCOC(=O)C1(Cc2ccccc2C(F)(F)F)CCN(CCCn2cccn2)CC1	-82.1%
Cc1cc(NC(=O)CSc2nnc(-c3ccncc3)n2C)n(-c2ccccc2)n1	-21.9%
COc1ccc(NC(=O)CCC(=O)Nc2ccc3nc(N4CCOCC4)cc(C)c3c2)c(OC)c1	16.5%
CCn1cc(CN2CCC(n3nccc3NC(=O)Cc3ccccc3)CC2)cn1	7.27%
CCOC(=O)N1CCN(C(=O)c2sc3nc(-c4ccc(F)cc4)cn3c2C)CC1	-62.1%
COc1cc(/C=N/NC(=O)c2csc3c2CCCC3)ccc1OCCN1CCOCC1	-31.9%
COc1ccccc1CN1C[C@@H]2C[C@@H](c3cccc(O)c3)N3CCC[C@@]23C1=O	-33.6%
COc1cccc(CN2CCC(n3nccc3NC(=O)CCOc3ccccc3)CC2)c1O	-61.5%
Cn1cc(CN2CCC(N3CCNC(=O)CC3)CC2)c(-c2ccccc2F)n1	8.43%
CCS(=O)(=O)NC(C)C(c1cccs1)N1CCN(c2ccc(OC)cc2)CC1 (centres unmarked)	-7.31%
Cc1ccc(-n2cc(CN3CCC(CO)(Cc4ccccc4)CC3)cn2)cc1	-65.1%
C=CCNC(=O)CN1CCC(O)(c2ccc(F)cc2)CC1	-5.8%
CC1(c2ccc(OC(F)F)cc2)NC(=O)N(CC(=O)N2c3ccccc3NC(=O)C2(C)C)C1=O (centres unmarked)	-6.78%

SMILES	hERG current change (%, negative = inhibition) at 10uM
CCc1ccc2c(c1)C(c1cccs1)=NNC(c1cccnc1)=N2	-48.6%
Cc1ccc2[nH]c(=O)c(CN(CCO)C(=O)N(C)C)cc2c1	5.5%
Cc1cccc(NC(=O)CSc2nc3nc(C)cc(C)c3c(=O)[nH]2)c1	4.65%
CCC(CC)C(=O)N1CC(=O)Nc2ccc(F)cc2C1c1ccc(F)cc1 (centres unmarked)	-27.8%
CC(C)n1c(CN2CCN(C(=O)c3ccco3)CC2)nc2c1c(=O)n(C)c(=O)n2C	-7.57%
Cn1c(SCCCC(=O)c2ccccc2)nnc1-c1ccncc1	-42.9%
CC(C)CN(C)Cc1c(C(=O)N2CCc3ccccc3C2)nc2ccc(Cl)cn12	-53.2%
O=C(NC1CCCC1)C(c1ccncc1)N(Cc1ccco1)C(=O)c1ccc(-c2ccccc2)[nH]1 (centres unmarked)	1.38%
O=C1CSC(=S)N1c1ccc(Cl)c(Cl)c1	20.7%
Cc1cc(N(C)Cc2ccccc2)nc(-c2ccccc2)n1	-24.1%
O=C(C1=C[C@H](c2ccc3c(c2)OCO3)C[C@H](OCCCCO)O1)N1CCN(Cc2ccc3c(c2)OCO3)CC1	-69.1%
N#CC1(NC(=O)CSc2nc3ccc([N+](=O)[O-])cc3s2)CCCCC1	-69.5%
O=C(CCNC(=O)c1ccc([N+](=O)[O-])cc1)Nc1ccccc1N1CCCC1	-34.6%
CCOc1ccc(/C=N/NC(=O)C2(O)c3ccccc3-c3ccccc32)cc1	4.13%
NNC(=O)CSc1nnc(-c2ccccc2)n1-c1ccccc1	8.61%
COc1ccc(CCNC(=O)c2cc3c(=O)n4cccc(C)c4nc3n(CCCN3CCOCC3)c2=N)cc1	-76.2%
C=CCn1c(CCNC(=O)c2cccs2)nnc1SCC(=O)Nc1cccc(F)c1	-34.6%
COc1cc2c(cc1OC)CN(c1nc(CN3CCOCC3)nc3sc4c(c13)CCCC4)CC2	-73.6%
CCOC(=O)c1[nH]c2ccc(OC)cc2c1NC(=O)c1ccc2c(c1)OCO2	17.1%
COC(=O)c1c(NC(=O)c2ccc([N+](=O)[O-])o2)sc2c1CCN(C(C)C)C2.Cl	-25.1%

SMILES	hERG current change (%, negative = inhibition) at 10uM
CCOc1ccc(-c2nnc(-c3cccs3)o2)cc1OCC	1.32%
Cc1ccc(NC(=O)NNC(=O)c2cc3ccccc3cc2O)c(C)c1	27.4%
COc1ccc(N(CC(=O)NCCSCc2ccc(C)cc2)S(=O)(=O)c2ccccc2)cc1	3.04%
COc1ccc(C(=O)C[n+]2ccc3c(c2)nnn3-c2ccccc2)cc1.[Br-]	-60.5%
N/C(=N\OC(=O)c1ccc2ccccc2c1)c1cccc([N+](=O)[O-])c1	5.05%
CCCCCCN=C(C)c1c(O)n(CCCC)c(=O)[nH]c1=O	-8.21%
CCCn1c(SCC(=O)Nc2cccc(C(=O)OCC)c2)nnc1-c1ccoc1C	-2.61%
O=C(CCCc1ccccc1)N1CCc2ccccc21	10.1%
CNC(=S)N1CCn2cccc2C1c1cccnc1 (centres unmarked)	6.45%
CCOc1ccc(C(=O)NC2CCN(C(=O)Nc3ccc(F)cc3)CC2)cc1	0.481%
COc1cccc(NC(=O)COC(=O)c2ccccc2C(=O)N2CCN(c3ccccc3)CC2)c1	-11.8%
COC(=O)c1ccc(NS(=O)(=O)c2ccc(SC)cc2)cc1	-2.34%
COc1ccccc1NC(=O)c1ccc2nc(C)c(C)nc2c1	-16.1%
CCOC(=O)C1CCN(CC(C)(C)NS(=O)(=O)c2ccccc2)CC1	11.5%
COc1cccc(C(=O)COc2ccc3c(C)cc(=O)oc3c2)c1	-70.8%
CC1(C(=O)N2CCOCC2)CCCCC1	11.6%
O=c1c2cc([N+](=O)[O-])ccc2nc2n1CCCC2	4.82%
CCCCNC(=O)c1ccc2c(c1)ncn2C1CCCC1	-16.7%
O=C(NC(=O)c1ccccc1)Nc1ccccc1O	14.7%
